Test results: PubChem BioAssay (Tox21)
Records with an inconclusive call do not appear. The source made the active and inactive calls. Unless noted, calls come from the whole dose curve; as a rule, active = well fitted curve in the direction sought with a large enough effect in the repeat runs; inconclusive = weak or mixed curves; inactive = no such curve, though single readings can be large; an effect the other way counts as inactive or inconclusive.

Legend:
[1] = qHTS assay for small molecules that induce genotoxicity in human embryonic kidney cells expressing luciferase-tagged ATAD5 (AID 651632); note: nearly all actives have a fitted effect of over 15% in size
Method in brief: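 Genotoxicity read-out via ATAD5-luciferase: HEK293T cells, 16 hr compound incubation at 37C, Amplite detection.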

[2] = qHTS assay for small molecule agonists of the p53 signaling pathway - cell viability (AID 651633; calls by dose curve;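 note: p53RE-bla HCT reporter cells with a stable beta-lactamase p53 reporter; series mostly up to about 83 µM; nearly all actives have a fitted effect of over 30% in size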)
Method in brief: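 p53RE-bla cells were treated with compound for 16 hours at 37 C. Cytotoxicity was then measured as CellTiter-Glo luminescence after 30 min at room temperature.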

[3] = qHTS assay for small molecule disruptors of the mitochondrial membrane potential - cell viability (AID 720634; calls by dose curve;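 note: human HepG2 liver cancer cells; series mostly up to about 83 µM; nearly all actives have a fitted effect of over 20% in size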)
Method in brief: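 Human hepatoma HepG2 cells were treated for 1 hr with test chemicals, then given m-MPI dye and CellTiter-Glo. Cell viability reflects luminescence proportional to cellular ATP.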

[4] = qHTS assay for small molecule disruptors of the mitochondrial membrane potential (AID 720635); note: potency is the fitted concentration of half-maximal effect
Method in brief: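 HepG2 cells exposed to compound 1 hr at 37C, then Mito-MPS dye 30 min. Ratio read of aggregate (540/590 nm) versus monomer (490/535 nm) fluorescence.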

[5] = qHTS assay to test for compound auto fluorescence at 590 nm (red) in HepG2 cells (AID 720674)
Method in brief: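 HepG2 cells, 2,000 per well in MEM with 10% FBS, attached overnight at 37 C, then got 23 nL compound or DMSO. After 1 hr at 37 C, 5% CO2, red fluorescence was read at 540/590 nm against Rose Bengal sodium as reference.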

[6] = qHTS assay to test for compound auto fluorescence at 535 nm (green) in HepG2 cells (AID 720675)
[7] = qHTS assay to test for compound auto fluorescence at 460 nm (blue) in HEK293 cells (AID 720678)
Method in brief: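 After cell attachment (4-5 hr, 37C), compounds were pinned onto HEK293 monolayers in 10% dialyzed FBS medium. The blue channel (405/460 nm) was read following overnight culture. Equivalency was calculated against triamterene.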

[8] = qHTS assay to test for compound auto fluorescence at 590 nm (red) in HEK293 cells (AID 720679)
Method in brief: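 Plates of HEK293 cells (10% dialyzed FBS) are treated with 23 nL compound or DMSO vehicle after a 4-5 hr attachment period, incubated overnight at 37C, and read for red fluorescence at 540/590nm.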

[9] = qHTS assay for small molecules that induce genotoxicity in human embryonic kidney cells expressing luciferase-tagged ATAD5 - cell viability (AID 651634; calls by dose curve; note: nearly all actives have a fitted effect of over 25% in size; note: potency is the fitted concentration of half-maximal effect)
Method in brief: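 Live-cell protease activity (CellTiter-Fluor, fluorescence) indicates viability. HEK293T cells with luciferase-tagged ATAD5; 15.5 hr compound treatment at 37C.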
% is set by controls: 0 for no effect and ±100 for the full control effect.

O=C(Cl)c1c(Cl)cccc1Cl
inactive: Potency [1] | Potency [2] | Potency [3] | Potency [4] | outcome [5] | outcome [6] | Potency [7] | outcome [8]

CC(C)CCCCCCOC(=O)c1ccc(C(=O)OCCCCCCC(C)C)c(C(=O)OCCCCCCC(C)C)c1
inactive: Potency [1] | Potency [2] | Potency [3] | Potency [4] | outcome [5] | outcome [6] | Potency [7]

CCCCc1cc2ccccc2c(OCCN(C)C)n1
inactive: Potency [1] | Potency [2] | Potency [9] | Potency [3] | fluorescence, relative to Rose Bengal [5] 0.0286% [at 18.6 µM] | fluorescence, % of fluorescein control [6] 0.0129% [at 18.6 µM] | fluorescence, % of triamterene [7] 0.0451% [at 18.6 µM] | fluorescence, % of fluorescent control [8] -0.0036% [at 18.6 µM]

O=C(CCN1CCN2CCCC2C1)N1c2ccccc2Sc2ccc(Cl)cc21 (stereo unspecified)
inactive: Potency [1] | Potency [2] | Potency [9] | Potency [3] | outcome [5] | outcome [6] | Potency [7] | outcome [8]

C=CC(=O)OCCOC(=O)CCC(=O)O
inactive: Potency [1] | Potency [2] | Potency [9] | Potency [3] | outcome [5] | outcome [6] | Potency [7]

CCCCOc1ccc(CC(=O)NO)cc1
active: Potency [9] 9.02 µM
inactive: Potency [1] | Potency [2] | Potency [3] | fluorescence, relative to Rose Bengal [5] 0.376% [at 18.6 µM] | fluorescence, % of fluorescein control [6] 0.007% [at 18.6 µM] | fluorescence, % of triamterene [7] -0.0396% [at 18.6 µM] | fluorescence, % of fluorescent control [8] 0.184% [at 18.6 µM]

S=C(S)NCCNC(=S)S
inactive: Potency [1] | Potency [2] | Potency [3] | outcome [5] | outcome [6] | Potency [7]

CN1CCC(=C2c3ccccc3C=Cc3ccccc32)CC1
inactive: Potency [1] | Potency [2] | Potency [9] | Potency [3] | outcome [5] | outcome [6] | Potency [7] | outcome [8]

CC(=O)c1c(C)c([N+](=O)[O-])c(C(C)(C)C)c([N+](=O)[O-])c1C
active: Potency [4] 54.5 µM
inactive: Potency [1] | Potency [2] | outcome [5] | outcome [6] | Potency [7] | outcome [8]

CCOC(=O)C1=NN(c2ccccc2)C(=O)C1
inactive: Potency [1] | Potency [2] | Potency [9] | Potency [3] | outcome [5] | outcome [6] | Potency [7] | outcome [8]

N[C@H]1C(O)O[C@H](CO)[C@H](O)[C@@H]1O (stereo partly specified)
inactive: Potency [1] | Potency [2] | Potency [9] | Potency [3] | outcome [5] | outcome [6] | Potency [7] | outcome [8]

O=S1(=O)c2cccc3cccc(c23)N1CCCN1CCN(c2ccc(F)cc2)CC1
inactive: Potency [1] | Potency [2] | Potency [9] | Potency [3] | outcome [5] | Potency [7]

CCc1nn(C2CCCCC2)c2cc(C3(C#N)CCC(C(=O)O)CC3)ccc12 (stereo unspecified)
inactive: Potency [1] | Potency [2] | Potency [3] | outcome [5] | outcome [6] | Potency [7]

CCCCC(CC)(CO)CO
inactive: Potency [1] | Potency [2] | Potency [9] | Potency [3] | outcome [5] | outcome [6] | Potency [7] | outcome [8]

CCCCOCCOCCOCCOCCO
inactive: Potency [1] | Potency [2] | Potency [3] | Potency [4] | outcome [5] | outcome [6] | Potency [7] | outcome [8]

CCOc1ccc(NC(=O)CC(C)=O)cc1
inactive: Potency [1] | Potency [2] | Potency [3] | Potency [4] | outcome [5] | Potency [7] | outcome [8]

Cc1ccc(O)c([C@H](CCN(C(C)C)C(C)C)c2ccccc2)c1
inactive: Potency [1] | Potency [2] | Potency [3] | outcome [5] | outcome [6] | Potency [7]

CCOC(=O)[C@H](CCc1ccccc1)N[C@H]1CCc2ccccc2N(CC(=O)O)C1=O
inactive: Potency [1] | Potency [2] | Potency [3] | outcome [5] | outcome [6] | outcome [8]

CCOC(=O)C1=C(C)NC(C)=C(C(=O)OC)C1c1cccc([N+](=O)[O-])c1 (stereo unspecified)
active: Potency [4] 26.6 µM
inactive: Potency [1] | Potency [2] | outcome [5] | outcome [6] | Potency [7] | outcome [8]

CNCC[C@@H](Oc1ccccc1C)c1ccccc1
inactive: Potency [1] | Potency [2] | Potency [9] | Potency [3] | outcome [5] | outcome [6] | Potency [7] | outcome [8]

C=C(C)C(=O)OCCOc1ccccc1
inactive: Potency [1] | Potency [2] | Potency [9] | Potency [3] | outcome [5] | Potency [7] | outcome [8]

c1ccc(OCc2ccc(CCCN3CCOCC3)cc2)cc1
inactive: Potency [1] | Potency [9] | Potency [3] | outcome [5] | outcome [6] | Potency [7] | outcome [8]

O=C(Nc1ccccc1)OCC(CN1CCCCC1)OC(=O)Nc1ccccc1 (stereo unspecified)
inactive: Potency [1] | Potency [9] | fluorescence, relative to Rose Bengal [5] -0.654% [at 18.6 µM] | fluorescence, % of fluorescein control [6] 0.0386% [at 18.6 µM] | fluorescence, % of triamterene [7] 0.0079% [at 18.6 µM] | fluorescence, % of fluorescent control [8] 0.0612% [at 18.6 µM]

CC(C)(C)c1cc(CO)cc(C(C)(C)C)c1O
inactive: Potency [1] | Potency [9] | Potency [3] | outcome [5] | outcome [6] | Potency [7] | outcome [8]
active: Potency [4] 49.5 µM

Oc1ccc(Cc2ccccc2)cc1
inactive: Potency [1] | Potency [9] | Potency [3] | outcome [5] | outcome [6] | Potency [7] | outcome [8]
active: Potency [4] 14.2 µM

CC(C)(C)c1cc(CCC(=O)OCC(COC(=O)CCc2cc(C(C)(C)C)c(O)c(C(C)(C)C)c2)(COC(=O)CCc2cc(C(C)(C)C)c(O)c(C(C)(C)C)c2)COC(=O)CCc2cc(C(C)(C)C)c(O)c(C(C)(C)C)c2)cc(C(C)(C)C)c1O
inactive: Potency [1] | Potency [9] | Potency [3] | outcome [5] | outcome [6] | Potency [7] | outcome [8]

CCCCCCCCCCCCCCCCCBr
inactive: Potency [1] | Potency [9] | Potency [3] | fluorescence, relative to Rose Bengal [5] -0.244% [at 18.6 µM] | fluorescence, % of fluorescein control [6] -0.0441% [at 18.6 µM] | fluorescence, % of triamterene [7] 0.159% [at 18.6 µM]

ClC(Cl)(Cl)c1ccc(C(Cl)(Cl)Cl)cc1
active: Potency [4] 13.5 µM
inactive: Potency [1] | Potency [3] | outcome [5] | outcome [6] | Potency [7] | outcome [8]
